SMARCA2 activ: SMARCA2 (BRM) function activators, primary screen, cell-based, luminescence, high throughput | MG213 cells, MMTV-luciferase reporter, dexamethasone, overnight | hit rate 1% among 370,000 | activation, % at 9.1 µM; in the data active means activation above about 7.8%;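 further: 0% = vehicle wells and 100% = reference activator wells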
esBAF inh: Bmi1 luciferase reporter increase in mESCs, primary screen, esBAF inhibitor project, mouse ES cells, Bmi1 luciferase knock-in, single point. 24 h; 100% = twice the neutral-well signal. reporter increase, % at 12.5 µM. hit rate 2% among 350,000; in the data active means activation above about 40%; inconclusive means no clear call, values can overlap the other calls;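 further: 0% = median of the plate's neutral control wells and 100% = double that signal; a rise in the Bmi1 reporter signal indicates esBAF inhibition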
Rtt109 Vps75: inhibitors of C. albicans Rtt109/Vps75 HAT, primary screen, biochemical, ThioGlo CoA-SH fluorescence, plate reader. inhibition, % at 34.9 µM. purified Rtt109/Vps75, 4 h. hit rate 0.16% among 330,000. Histone acetyltransferase RTT109 (Candida albicans (strain SC5314 / ATCC MYA-2876)), …;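 active means inhibition of at least 50% in every replicate; inconclusive means best replicate reaches 50% inhibition but some replicates fall short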
Target sequence (Q5AAJ8 whole entry, looked up): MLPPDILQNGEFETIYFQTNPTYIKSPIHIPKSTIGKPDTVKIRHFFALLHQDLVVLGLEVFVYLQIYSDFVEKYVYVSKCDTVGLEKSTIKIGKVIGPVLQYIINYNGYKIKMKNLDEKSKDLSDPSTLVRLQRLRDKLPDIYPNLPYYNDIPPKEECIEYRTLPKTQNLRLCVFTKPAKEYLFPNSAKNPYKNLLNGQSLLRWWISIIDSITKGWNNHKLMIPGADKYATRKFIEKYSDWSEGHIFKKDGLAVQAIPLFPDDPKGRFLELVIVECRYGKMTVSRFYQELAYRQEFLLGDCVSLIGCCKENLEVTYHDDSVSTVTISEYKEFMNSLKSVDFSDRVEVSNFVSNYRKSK
CDK5 inh: inhibitors of human CDK5/p35 kinase, primary screen, biochemical, single concentration; Recombinant CDK5/p35, ADP-Glo luminescence, 60 min; AID 488839, 2010; Cyclin-dependent kinase 5 (Homo sapiens) + Cyclin-dependent kinase 5 activator 1 (Homo …; inhibition, % at 10 µM; hit rate 0.01% among 330,000;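 active means highest replicate inhibition of at least 50% and at least 75% of replicates reaching 50%; inconclusive means only one of the two criteria met; inactive means both criteria failed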;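 further: plate controls were DMSO neutral control for no effect and GW8510 at 10 µM for full effect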
dFosB act: activators of delta FosB homodimer, primary screen, biochemical, fluorescence polarization, TAMRA-CDK5 oligo, single point; Protein FosB (Mus musculus), P13346; purified delta FosB; percent of positive-control signal above neutral wells; activation, % at 25 µM; hit rate 0.99% among 340,000;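 active means mean activation above about 17%, with every replicate also reaching it, limit read from the data, passing the limit was not always enough; inconclusive means only one of the two conditions met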
Dyrk1A ADPGlo: rat Dyrk1A kinase inhibitors, primary screen, biochemical, single point, plate reader | inhibition, % at 12.5 µM | Dual specificity tyrosine-phosphorylation-regulated kinase 1A (Rattus norvegicus), Q63470 | hit rate 0.43% among 310,000 | ADP-Glo luminescence, NFATc1 peptide | AID 504441, 2011; in the data active means inhibition above about 50%;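 further: plate controls were vehicle with enzyme for no effect and no enzyme for full effect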
ADP-Glo artifact: ADP-Glo luciferase interference without Dyrk1A, dose response, artefact control for Dyrk1A inhibitor project, biochemical, luminescence, cherry-pick, set 02 | shares compounds with Dyrk1A ADPGlo | ADP-Glo luciferase artifact assay, no Dyrk1A | AC50, µM (highest dose often 12 µM), for the others: at the top dose activity change, negative = inhibition | 1,300 tested, under 10 active | AID 588348, 2011;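 active means fitted half-maximal dose AC50 no more than ten times the top valid tested dose, with luminescence dropping as dose rises; inconclusive means poor fit, or flat fit with 30 to 70% inhibition; inactive means the rest, signal increases included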
Numbers without * were called inactive; ? = inconclusive; . = no result given. Sampled rows, rich in hits. Any-hit rate of the full collection: about 3.2%.

SMILES | SMARCA2 activ | esBAF inh | Rtt109 Vps75 | CDK5 inh | dFosB act | Dyrk1A ADPGlo | ADP-Glo artifact
Cc1ccc2nc(/C(C#N)=C\c3cc(O)ccc3[N+](=O)[O-])[nH]c2c1 | 2 | . | -7 | 0 | 7 | 77* | 6%
c1csc(CNc2ncnc3ccc(-c4ccc5c(c4)OCCO5)cc23)c1 | -1 | 4 | 1 | 0 | 0 | 72* | 5%
C[C@H](NC(=O)C[C@@H]1CC[C@H](NC(=O)C2CC2)[C@@H](CO)O1)c1ccccc1 | . | -1 | . | . | . | . | .
CC(C)=CCc1c(O)ccc2c1OC(c1ccc(O)c(O)c1)CC2=O (configuration not stated) | -4 | 4 | -3 | -1 | -8 | 64* | 10%
C[C@@H]1CN([C@@H](C)CO)C(=O)c2cc(-c3cccc(F)c3)cnc2O[C@@H]1CN(C)C | . | 10 | . | . | . | . | .
O=c1c(OC2OC(CO)C(O)C(O)C2O)c(-c2ccc(O)c(O)c2)oc2cc(O)cc(O)c12 (configuration not stated) | 3 | -7 | 3 | -4 | 9 | 75* | 9%
C[C@@H]1CCCCO[C@@H](CN(C)CC2CC2)[C@H](C)CN([C@@H](C)CO)C(=O)c2cc(NC(=O)CCC(F)(F)F)ccc2O1 | . | -2 | . | . | . | . | .
O=C(Nc1ccccc1N1CCOCC1)c1cc(-c2ccncc2)nc2ccccc12 | -2 | 0 | 2 | 0 | -17 | . | .
Oc1cc(-c2ccncc2)cc2cccnc12 | 0 | -80 | -5 | 7 | 7 | 76* | 11%
COC(=O)c1ccc(COC(=O)c2[nH]c(C)c(C(C)=O)c2C)o1 | -2 | -6 | 4 | 1 | -5 | 18 | .
Cn1c(SCc2cccc(F)c2)nnc1-c1cnccn1 | -2 | 9 | 0 | 9 | -3 | 7 | .
Oc1ccc(-c2nccc(-c3cccs3)n2)cc1 | 3 | 39 | 15 | 2 | -17 | 61* | 5%
COc1cc(-c2oc3cc(O)cc(O)c3c(=O)c2O[C@@H]2O[C@H](COC3O[C@@H](C)[C@H](O)[C@@H](O)[C@H]3O)[C@@H](O)[C@H](O)[C@H]2O)ccc1O (some centres not stated) | 1 | 0 | 7 | 0 | -1 | 71* | 7%
O=C(NCc1ccccc1)c1ccc2ccccc2n1 | 0 | 3 | -8 | -1 | -5 | 18 | .
CCN(CC)C(=O)Oc1ccc2c(c1)O/C(=C\c1ccco1)C2=O | -1 | ? | 13 | 0 | -20 | 53* | 8%
COc1ccc2[nH]c(C(=O)N/N=C/c3ccccc3OC)cc2c1 | -1 | -5 | -1 | 1 | -11 | 63* | 10%
CC(=O)c1ccc(NC(=O)c2ccc3c(=O)n4c(nc3c2)CCCCC4)cc1 | -1 | 15 | 4 | -3 | -22 | 2 | .
C=CCc1ccc(OCC(O)CO)c(OC)c1 (configuration not stated) | 5 | . | -1 | -8 | -8 | 0 | .
Cc1ncc(CO)c(/C=N/Nc2ccc(C(F)(F)F)cn2)c1O | -3 | . | -7 | 3 | -7 | 50* | 9%
CCOCCCNC(=O)/C(C#N)=C/c1cc(Br)c(O)c(Br)c1 | . | 8 | 17 | 8 | -7 | 55* | 11%
CC(C)Oc1ccc(C2CNC(=O)C2)cc1 (configuration not stated) | 0 | -16 | 3 | 2 | -7 | 54* | 8%
O=C(c1ccncc1)N1C[C@@H]2[C@H](c3ccccc31)[C@@H](CO)N2C(=O)Nc1ccccc1Cl | . | -7 | . | . | . | . | .
COc1c(O)ccc(/C=C(\C#N)c2nc3ccccc3[nH]2)c1[N+](=O)[O-] | 2 | 32 | 15 | . | -9 | 73* | 8%
O=S(=O)(c1ccc(-c2nnc(SCc3ccccc3)o2)cc1)N1CCCC1 | 4 | 14 | 8 | 0 | 1 | -4 | .

High-throughput results as filed in PubChem BioAssay.
